Each structure is given as a SMILES string. Where “and” joins values, the source holds several entries; their conditions need not be identical. Equal entries are not always repeated. Values without a mark were called inactive. Records with an inconclusive call do not appear. Calls of active or inactive are those of the source. Unless noted, calls come from the whole dose curve; as a rule, active = well fitted curve in either direction with a large enough effect (not every such curve was filed as active); inconclusive = small, poorly fitted or top-dose-only effect, or another doubt; inactive = flat fitted curve, though single readings scatter.

For experiment [1], the target named is Cytochrome P450 1A2 (Homo sapiens) (UniProt P05177). As to the kind of experiment: p450-cyp1a2 (AID 410; calls by dose curve; note: potency is the fitted concentration of half-maximal effect;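 for activity change, negative = inhibition: -100% = full effect of reference inhibitor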). Summed up: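 O-Demethylation of luciferin 6' methyl ether by human CYP1A2 is monitored as luciferase luminescence. Substrate sits at Km (100uM); enzyme is 20nM. Values are scaled to 57 uM furafylline as maximal inhibition.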
Sequence of Cytochrome P450 1A2 (Homo sapiens) (P05177 whole entry, looked up): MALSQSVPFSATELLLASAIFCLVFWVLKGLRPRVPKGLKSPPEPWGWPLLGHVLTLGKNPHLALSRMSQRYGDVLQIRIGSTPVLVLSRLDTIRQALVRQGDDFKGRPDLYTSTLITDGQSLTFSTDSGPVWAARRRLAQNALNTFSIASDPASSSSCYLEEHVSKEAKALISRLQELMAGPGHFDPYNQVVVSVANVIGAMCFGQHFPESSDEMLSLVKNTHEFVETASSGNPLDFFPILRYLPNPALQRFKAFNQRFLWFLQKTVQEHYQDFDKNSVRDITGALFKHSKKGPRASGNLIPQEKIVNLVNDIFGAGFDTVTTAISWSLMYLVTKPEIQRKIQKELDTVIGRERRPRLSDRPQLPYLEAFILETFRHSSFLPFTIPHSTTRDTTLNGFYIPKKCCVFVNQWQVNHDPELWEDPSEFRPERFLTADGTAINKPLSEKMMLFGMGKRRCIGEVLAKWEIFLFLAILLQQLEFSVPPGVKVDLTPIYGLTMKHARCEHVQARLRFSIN
Experiment [2] in a line: NFAT Signaling Pathway (AID 444).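 Note: carbachol stimulus at about its EC50 of 1 µM final; % is set by controls: 0 for no effect and ±100 for the full control effect.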 As to conditions: Jurkat NFAT-bla M1, carbachol, beta-lactamase ratio, 5 h. Put shortly: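 Jurkat cells with NFAT-driven β-lactamase reporter and co-expressed M1 receptor, stimulated with carbachol (final 1 uM, ~EC50), compound titration, 5 h at 37 °C. CCF4 loaded 1 h at RT; 460/530 nm ratio gave %activity and AC50.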
The nature of experiment [3]: Stat Signaling Pathway (AID 446).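 Note: ME-180 cervical cancer cells given 40 pM IL-6 alongside compound; SIE-controlled beta-lactamase reporter measured as 460/530 nm FRET emission ratio; % is set by controls: 0 for no effect and ±100 for the full control effect.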 Put shortly: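 Emission at 460 and 530 nm (excitation 405 nm) reports SIE-controlled beta-lactamase in ME-180 cells. Cells received compound with 40 pM IL-6 for 5 hrs at 37 C; data scaled between 300 pM IL-6 and 125 nM JAK-inhibitor controls.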
The target of experiment [4] is Glucocorticoid receptor (Homo sapiens) (UniProt P04150). Description: GR-GFP Redistribution (AID 450;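 active = compounds whose dose series gives a full or clear partial fitted curve of increased nuclear translocation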; note: potency is the fitted concentration of half-maximal effect). As to conditions: U2OS GR-GFP nuclear translocation, laser cytometry, 2 h.
Sequence of Glucocorticoid receptor (Homo sapiens) (P04150 whole entry, looked up): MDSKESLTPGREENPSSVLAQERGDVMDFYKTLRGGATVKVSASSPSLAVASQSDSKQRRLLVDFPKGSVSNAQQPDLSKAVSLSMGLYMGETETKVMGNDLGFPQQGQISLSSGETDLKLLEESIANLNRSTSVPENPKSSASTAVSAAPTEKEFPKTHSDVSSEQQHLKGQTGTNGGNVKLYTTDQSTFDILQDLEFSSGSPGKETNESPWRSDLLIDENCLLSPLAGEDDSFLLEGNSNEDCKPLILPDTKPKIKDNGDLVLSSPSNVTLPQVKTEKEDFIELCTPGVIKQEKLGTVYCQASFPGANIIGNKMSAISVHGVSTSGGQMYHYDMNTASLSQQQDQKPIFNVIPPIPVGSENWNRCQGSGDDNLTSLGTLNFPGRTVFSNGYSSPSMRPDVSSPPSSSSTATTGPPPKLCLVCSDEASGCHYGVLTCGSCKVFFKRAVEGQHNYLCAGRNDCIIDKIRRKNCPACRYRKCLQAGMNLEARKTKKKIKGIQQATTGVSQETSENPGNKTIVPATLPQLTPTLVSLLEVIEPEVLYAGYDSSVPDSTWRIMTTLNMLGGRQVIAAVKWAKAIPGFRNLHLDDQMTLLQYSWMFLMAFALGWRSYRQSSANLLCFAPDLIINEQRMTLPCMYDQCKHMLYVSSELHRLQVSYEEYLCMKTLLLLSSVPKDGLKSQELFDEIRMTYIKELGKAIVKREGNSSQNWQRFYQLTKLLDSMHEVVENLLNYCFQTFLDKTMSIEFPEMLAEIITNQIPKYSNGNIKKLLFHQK
The target is the same in experiment [5]. As to the kind of experiment: GR-EFC Redistribution (AID 451; calls by dose curve; note: potency is the fitted concentration of half-maximal effect). As to conditions: CHO-K1 GR-EFC translocation, beta-gal luminescence, 2 h. Put shortly:
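CHO-K1 cells expressing nuclear EA and GR-ED fragments of b-gal; compounds titrated up to 46 uM final, 2 h at 37 C. GR nuclear translocation read as complemented b-gal luminescence after 1 h RT detection.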

Experiment [6] has as its target Mitogen-activated protein kinase 10 (Mus musculus) (UniProt Q61831). Description: JNK3 AlphaScreen Assay (AID 530).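 Note: kinase came from lysate of stimulated human HepG2 cells; signal reports phosphorylation of biotinylated GST-cJun 1-79 at Ser73 with 10 µM ATP; % is set by controls: 0 for no effect and ±100 for the full control effect.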 Put shortly: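 Activity was read by AlphaScreen after JNK3-containing HepG2 lysate (cytokine pre-activated) phosphorylated biotinylated GST-cJun with 10 uM ATP at room temperature. Phospho-Ser73 cJun antibody with Protein-A acceptor beads provided detection.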
For orientation: In Alpha technology, singlet oxygen from a donor bead excites a nearby acceptor bead.

The nature of experiment [7]: Cell Viability - BJ (AID 421; calls by dose curve;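 note: potency is the fitted concentration of half-maximal effect; cells exposed to compound for 40 hours at 37 °C before readout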). The note with it: BJ fibroblast viability, qHTS. Put shortly: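 Cytotoxicity in human BJ foreskin fibroblasts is scored as loss of cellular ATP after a 40-hour exposure, measured by luciferase luminescence. Controls are DMSO and 100 uM tamoxifen.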
A general note: In qHTS, concentration-response curves come from the screen itself.

Experiment [8] is described as follows: Cell Viability - Jurkat (AID 426;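 active = dose-dependent loss of cell ATP signal giving a full or clear fitted curve, ranked by lower potency value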;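 note: potency is the fitted concentration of half-maximal effect; cells exposed to compound for 40 hours at 37 °C before ATP read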). The note with it: qHTS. Put shortly: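 Cells of the human T-cell leukemia line Jurkat (E6-1) are seeded at 5000 per well, treated with compound across a concentration range for 40 hours at 37 °C, then lysed with CellTiter-Glo; luminescence reports ATP.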
The nature of experiment [9]: Cell Viability - Hek293 (AID 427;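 active = compounds whose dose-response curve shows a full or clear partial loss of cell viability, called from curve shape rather than a numeric limit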;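 note: potency is the fitted concentration of half-maximal effect; cells exposed to compound for 40 hours at 37 °C before reading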). The note with it: qHTS. Summed up:
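qHTS, human embryonic kidney (adenovirus-transformed) cells; 40 hr cpd, 37 °C; CellTiter-Glo ATP luminescence. Norm: DMSO = 0, 100 uM tamoxifen = 100% inhibition. Hill-fit AC50.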

Experiment [10] is described as follows: Cell Viability - HepG2 (AID 433; calls by dose curve;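 note: potency is the fitted concentration of half-maximal effect; potency for ATP loss meaning cytotoxicity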). As to conditions: qHTS. Put shortly: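 Cytotoxicity read as ATP loss (CellTiter-Glo luminescence) after 40 hr compound exposure of HepG2, 1500 cells/well, 37 °C. AC50 by Hill equation; 0% set by DMSO, 100% inhibition by 100 uM tamoxifen.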
Experiment [11] in a line: Cell Viability - MRC5 (AID 434; calls by dose curve;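 note: potency is the fitted concentration of half-maximal effect; potency reflects cytotoxicity seen as loss of intracellular ATP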). The note with it: MRC5 lung fibroblast viability, qHTS. Summed up: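 ATP luminescence read-out (CellTiter-Glo, 20 min RT) after 40 hr, 37 °C compound exposure of 1500 MRC5 cells/well. Data normalized to DMSO (basal) and 100 uM tamoxifen (100% inhibition); AC50 from standard Hill equation.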
A short description of experiment [12]: Cell Viability - SK-N-SH (AID 435; calls by dose curve; note: potency is the fitted concentration of half-maximal effect). The note with it: SK-N-SH neuroblastoma cell viability qHTS. Put shortly: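 qHTS cytotoxicity: CellTiter-Glo ATP luminescence after 40 h compound exposure of human neuroblastoma SK-N-SH cells at 37 °C. AC50 derived by Hill-equation fitting, with DMSO as basal and 100 uM tamoxifen as full inhibition.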
The nature of experiment [13]: Cell Viability - N2a (AID 540; active = well fitted curve in the direction sought with a large enough effect; an effect the other way counts as inactive or inconclusive;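 note: plate controls were DMSO alone for no effect and tamoxifen control for full effect; nearly all actives have a fitted effect of over 45% in size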). Put shortly: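 Cytotoxicity was scored as loss of cellular ATP in N2a cells, a mouse neuroblastoma line. Compounds are applied in a qHTS concentration series for 40 hr at 37 °C.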
Experiment [14] in a line: Cell Viability - NIH 3T3 (AID 541; active = well fitted curve in the direction sought with a large enough effect; an effect the other way counts as inactive or inconclusive;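 note: plate controls were DMSO alone for no effect and tamoxifen positive control for full effect; nearly all actives have a fitted effect of over 25% in size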). The note with it: NIH 3T3 cell viability, qHTS; activity change, negative = cytotoxicity: at 92.2 µM (top of the series). Put shortly: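 Cells seeded at 1000/well, rested 5 hr at 37 °C, then dosed and incubated 40 hr at 37 °C. CellTiter-Glo added, 20 min room temperature, luminescence read. AC50 by Hill fit.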
Experiment [15] can be described thus: Cell Viability - HUV-EC-C (AID 542; active = well fitted curve in the direction sought with a large enough effect; an effect the other way counts as inactive or inconclusive; note: % is set by controls: 0 for no effect and ±100 for the full control effect; nearly all actives have a fitted effect of over 35% in size). Put shortly:
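Cells were seeded at 1000 per well and incubated 5 hr at 37 °C before compound addition. After 40 hr at 37 °C, CellTiter-Glo reagent was added for 20 min and luminescence read. AC50 values came from Hill-equation modelling.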

Experiment [16] in a line: Cell Viability - H-4-II-E (AID 543; active = well fitted curve in the direction sought with a large enough effect; an effect the other way counts as inactive or inconclusive; note: % is set by controls: 0 for no effect and ±100 for the full control effect; nearly all actives have a fitted effect of over 35% in size). Summed up: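 Cells seeded at 1500 per well and rested 5 hr; compounds added; 40 hr incubation at 37 °C; CellTiter-Glo added, 20 min at room temperature; luminescence read. Hill-equation fits gave AC50.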
The nature of experiment [17]: Cell Viability - SH-SY5Y (AID 544; active = well fitted curve in the direction sought with a large enough effect; an effect the other way counts as inactive or inconclusive;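 note: 0% = DMSO alone and -100% = 100 µM tamoxifen; nearly all actives have a fitted effect of over 55% in size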). Put shortly: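 Cells were plated at 1500 per well and allowed 5 hr at 37 °C. Compounds were added across a concentration range and incubated 40 hr at 37 °C. CellTiter-Glo was added for 20 min at room temperature before luminescence reading.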
Experiment [18] is described as follows: Cell Viability - Mesenchymal (AID 546; active = well fitted curve in the direction sought with a large enough effect; an effect the other way counts as inactive or inconclusive;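 note: cells exposed to compound for 40 hours before reading; 0% = DMSO only and -100% = 100 µM tamoxifen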). As to conditions: mesenchymal cells viability, qHTS; activity change, negative = cytotoxicity: at 91.7 µM (top of the series). Put shortly: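 Human renal mesenchymal cells (glomerulus-derived), 1000 cells/well, 5 hr 37 °C pre-incubation; compound 40 hr, 37 °C; CellTiter-Glo, 20 min RT; luminescence; AC50 via Hill equation.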

Experiment [19] is described as follows: AP1 Signaling Pathway (AID 357). Note: % is set by controls: 0 for no effect and ±100 for the full control effect. The note with it: ME-180 (cervical carcinoma) AP-1-bla reporter, EGF-induced, beta-lactamase ratio, 5 h; at 17.2 µM (top of the series). Summed up: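 AP-1-bla ME-180 cells, Opti-MEM + 0.5% dialyzed FBS, plated overnight 37 °C. Cpd titration + EC50 EGF, 5 h 37 °C. CCF4 2.5 h RT; ex 405, em 460/530 ratio → %activity, AC50.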

For the molecule `CCCCNc1c(C(=O)OCC)c(C)nc2c1cnn2CC`, the Potency in experiment [1] is 631 nM (active) and 63.1 nM (active); in [4], > 46 µM and > 20.6 µM; in experiment [5] it was > 46 µM and > 20.6 µM. The figures for the activity change, negative = inhibition in [2] (at 17.2 µM (top of the series)) and in [2] (at 38 µM (top of the series)) were -22.8% and -0.356%, respectively. In addition, the call in experiment [3] was inactive. Also, the Potency entry in experiment [6] is “inactive”.

With `CCCCNC(=O)NS(=O)(=O)c1ccc(C)cc1`, the Potency result in experiment [1], in experiment [6], in experiment [15], in experiment [16], in [17] and in experiment [18] was “inactive” throughout. The Potency in [7], in experiment [8], in [9], in [10], in experiment [11] and in experiment [12] was greater than 92 µM throughout. The Potency in experiment [4] was > 46 µM and > 20.6 µM; in experiment [5], > 46 µM and > 20.6 µM. Further, the activity change, negative = inhibition in experiment [2] (at 17.2 µM (top of the series)) is -4.27%; in experiment [2] (at 38 µM (top of the series)), 12.5%. For the same molecule, the molecule was classed as inactive in experiment [3] and in experiment [13]. The activity change, negative = cytotoxicity in experiment [14] is -10.4%.

`CNCCCN1c2ccccc2CCc2ccccc21`: the activity change, negative = inhibition in experiment [19] is 29.5% and 18.8%. Further, the outcome in experiment [3] was inactive. Further, the Potency entry in [6] is “inactive”.

With `Cc1nnc(SCC2=C(C(=O)O)N3C(=O)[C@@H](NC(=O)Cn4cnnn4)[C@H]3SC2)s1`, the activity change, negative = inhibition in experiment [2] (at 17.2 µM (top of the series)) is -25%. Further, the outcome in experiment [3] was inactive.

For `COc1ccc2c(c1OC)C(=O)O[C@@H]2[C@H]1c2c(cc3c(c2OC)OCO3)CCN1C`, the activity change, negative = inhibition in experiment [2] (at 17.2 µM (top of the series)) was -10.3%. The result in [3] was inactive. In addition, the Potency in [4] is > 46 µM and > 20.6 µM; in [5] it was greater than 46 µM.

`N[C@@H](COP(=O)(O)O)C(=O)O`: the Potency in experiment [4] and in [5] was greater than 46 µM in each case. In addition, the Potency entry in [6] was “inactive”.

`CC[N+](C)(C)c1cccc(O)c1`: the Potency entry in experiment [1] and in [6] was “inactive” in each case. Also, the activity change, negative = inhibition in experiment [2] (at 17.2 µM (top of the series)) is -26.4%; in [2] (at 38 µM (top of the series)), -18.1%. In addition, in experiment [3], the molecule was called inactive.

As to `C[N+](C)(C)CCOC(=O)CCC(=O)OCC[N+](C)(C)C`, the Potency result in experiment [1] and in [6] was “inactive” throughout. The activity change, negative = inhibition in experiment [2] (at 38 µM (top of the series)) is 1.62%. Further, in experiment [3], the outcome was inactive. Besides, the Potency in experiment [4] and in experiment [5] was greater than 46 µM in each case.

Take `CCCCOCCOCCOCc1cc2c(cc1CCC)OCO2`: the Potency in experiment [7], in experiment [8], in [9], in experiment [10], in experiment [11] and in experiment [12] was greater than 92 µM each time. For the same molecule, in [13], the call was inactive. The Potency result in [15], in experiment [16], in [17] and in [18] was “inactive” throughout.

Turning to `CCOC(=O)c1cnc2c(cnn2CC)c1NN=C(C)C`, the Potency in [1] was 501 nM (active) and 126 nM (active). The activity change, negative = inhibition in experiment [2] (at 38 µM (top of the series)) is 6.94%. In addition, the molecule was called inactive in [3].

As to `CCCCCCCC/C=C\CCCCCCCC(=O)NCc1ccc(O)c(OC)c1`, the Potency in [1] was 20 µM (active); in experiment [5], greater than 46 µM.

As to `Cc1nc2sccn2c(=O)c1CCN1CCC(=C(c2ccc(F)cc2)c2ccc(F)cc2)CC1`, the Potency result in experiment [1] and in [6] was “inactive” each time. For the same molecule, in [3], the result was inactive. Also, the Potency in experiment [4] was > 46 µM and > 20.6 µM; in experiment [5], greater than 46 µM.

Turning to `CN(C)CCCN1c2ccccc2Sc2ccccc21`, in experiment [2] (at 38 µM (top of the series)), the activity change, negative = inhibition is -83.6% (active). Further, the call in [3] was inactive. Moreover, in experiment [6], the Potency entry was “inactive”.

Take `COCC(=O)O[C@]1(CCN(C)CCCc2nc3ccccc3[nH]2)CCc2cc(F)ccc2[C@@H]1C(C)C`: the Potency in [1] was 31.6 µM (active); in [4] it was greater than 46 µM; in experiment [5], greater than 46 µM. Further, the activity change, negative = inhibition in experiment [2] (at 38 µM (top of the series)) is -15.7%. The result in experiment [3] was inactive. Moreover, the Potency result in [6] was “inactive”.

In the case of `COc1cc(Cc2cnc(N)nc2N)cc(OC)c1OC`, the Potency in experiment [7], in experiment [8], in experiment [9], in experiment [10], in experiment [11] and in [12] was greater than 92 µM throughout. In addition, the activity change, negative = inhibition was -13.2% in experiment [2] (at 17.2 µM (top of the series)) and -9.42% in [2] (at 38 µM (top of the series)). Besides, the outcome in experiment [3] and in experiment [13] was inactive. The Potency entry in experiment [6], in [15], in [17] and in [18] was “inactive” each time. In addition, in experiment [14], the activity change, negative = cytotoxicity is -10.3%.

As for `CC(C)[N+](C)(CCOC(=O)C1c2ccccc2Oc2ccccc21)C(C)C`, the activity change, negative = inhibition is -48.1% (active) and -94.6% (active) in experiment [2] (at 17.2 µM (top of the series)); -63% (active) in experiment [2] (at 38 µM (top of the series)). For the same molecule, the molecule was called inactive in [3]. In addition, the Potency in experiment [4] was > 46 µM and > 20.6 µM; in experiment [5] it was > 46 µM and > 20.6 µM. Besides, in experiment [6], the Potency result was “inactive”.

`O=c1[nH]c(=O)n([C@H]2C[C@H](O)[C@@H](CO)O2)cc1Br`: the Potency in experiment [7], in [9], in experiment [10], in experiment [11] and in experiment [12] was greater than 92 µM in each case. The Potency entry in [6], in experiment [15], in [16], in experiment [17] and in [18] was “inactive” each time. For the same molecule, in experiment [13], the outcome was inactive. The activity change, negative = cytotoxicity in [14] is -17.9%.

The values above are taken from PubChem BioAssay (NCATS).
